In PubChem BioAssay AID540276 (National Center for Advancing Translational Sciences (NCATS), 2011):
Several values for one entry are separate records, joined by “and”; a condition that tells them apart may be missing. Equal values may be shown once. The campaign covered roughly 300,000 compounds. About 5,400 (1.8%) were called active. Inconclusive results (about 28%) are left out. The call rests on the fitted dose curve; tested in HEK293 cells. The list comes from a sample in which actives are over-represented; it also holds similar structures and randomly drawn compounds. More than one record can exist for a structure, and the calls need not agree.

test: qHTS for inhibitors of binding or entry into cells for Marburg Virus; conditions: Marburg virus pseudotyped entry inhibition, cell reporter; series mostly up to 37.8 µM; activity change, negative = inhibition: at the top concentration
On the % scale 0 is the no-effect control and ±100 the full control effect; potency means the concentration at half of the fitted maximal effect.

| Compound | activity change, negative = inhibition | Potency |
| --- | --- | --- |
| C#CCOc1ccc(/C=C2/C(=O)NN(c3ccccc3)C2=O)cc1OC | -1.37% (inactive) | – |
| NC(N)=N/N=C/c1ccc(OCc2ccc(Cl)cc2Cl)cc1 | – | 10.3 µM (active) |
| CCOC(=O)c1ccc(NC(=O)CSc2ncccn2)cc1 | 5.39% (inactive) | – |
| COc1ccccc1C(=O)c1ccccc1C(=O)c1ccccc1 | 11.4% [at 46.1 µM] (inactive) | – |
| COC(=O)Nc1ccc(S(=O)(=O)Nc2cc(OC)nc(OC)n2)cc1 | 15% (inactive) | – |
| CC(=O)c1c(O)c(C)c(O)c(Cc2c(O)c3c(c(C(=O)/C=C/c4ccccc4)c2O)OC(C)(C)C=C3)c1O | – | inactive and 3.16 µM (active) |
| O=C(/C=C/c1ccccc1)c1ccoc1 | 27.8% (inactive) | – |
| O=C(Nc1ccc(S(=O)(=O)N2CCCCCC2)cc1)c1c(F)cccc1F | -9.13% (inactive) | – |
| Cn1c2ccccc2c2c(C(=O)N3CCN(c4ccc(F)cc4)CC3)cn(C3CCCC3)c(=O)c21 | – | inactive and 17.8 µM (active) |
| Cc1ccc(NC(=O)c2ccccn2)cc1S(=O)(=O)N1CCOCC1 | 1.1% (inactive) | – |
| COc1ccc(CCNC2=C(Cl)C(=O)N(Cc3ccccc3)C2=O)cc1OC | – | 11.2 µM (active) |
| Cc1ccc(S(=O)(=O)NCC(=O)NNC(=O)c2ccc(Br)cc2)cc1C | -1.37% [at 46.1 µM] (inactive) | – |
| COc1ccc(OC)c(NC(=O)C2CCCN2S(=O)(=O)c2cccc3nsnc23)c1 (stereo not drawn) | -13.2% [at 46.1 µM] (inactive) | – |
| Cc1[nH]c(C)c(S(=O)(=O)N2CCC(C)CC2)c1C(=O)N1CCCC1 | 8.85% [at 46.1 µM] (inactive) | – |
| O=C1CCCCC(=O)c2ccccc2N1 | 28.7% (inactive) | – |
| CCN(CC)CCn1c2ccc(Cl)cc2c2nc(C)sc21 | -57.9% (inactive) | – |
| COc1ccc(S(=O)(=O)N2CCCCC2)cc1Br | -2.99% (inactive) | – |
| O=[N+]([O-])c1ccc2oc(-c3cccc(O)c3)nc2c1 | -25.3% (inactive) | – |
| O=C(COC(=O)Cc1c[nH]c2ccccc12)NCCc1ccccc1 | -9.54% [at 46.1 µM] (inactive) | – |
| Cc1ccc(-c2nn(-c3ccccc3)cc2/C=N/NC(=O)c2ccc3c(c2)OCO3)cc1 | -17.5% (inactive) | – |
| CC(C)(C)NCc1cc(Br)ccc1OC1CCCC1 | – | 23.1 µM (active) |
| Cc1ccc(C)c(NS(=O)(=O)c2ccc(OCC(=O)NCc3cccnc3)cc2)c1 | -33.3% (inactive) | – |
| CCOc1ccc(CCNC(=O)COC(=O)c2c(OC)cccc2OC)cc1OCC | -14.9% (inactive) | – |
| O=C(Nc1ccc(S(=O)(=O)Nc2ccccn2)cc1)c1ccccc1 | 1.38% (inactive) | – |
| CCc1c(Nc2ccccc2Cl)nc(N)[nH]c1=O | -3.03% [at 46.1 µM] (inactive) | – |
| COc1cccc2c1C(=O)c1c(O)c3c(c(O)c1C2=O)CC(O)(C(C)=NNC(=O)c1ccc(Cl)c(Cl)c1)CC3OC1CC(N)C(O)C(C)O1 (stereo not drawn) | – | 0.447 µM (active) |
| O=C(CCNS(=O)(=O)c1ccccc1)NCCCc1ccccc1 | 1.26% (inactive) | – |

| Compound | activity change, negative = inhibition | Potency |
| --- | --- | --- |
| COc1ccc(OCC(=O)NCCS(=O)(=O)N2CCN(c3ccc(F)cc3)CC2)cc1 | -0.979% [at 46.1 µM] (inactive) | – |
| COc1ccc(C2(c3ccc(OC)cc3)NC(=O)N(CC(=O)Nc3cc(C)on3)C2=O)cc1 | -25.4% [at 46.1 µM] (inactive) | – |
| COc1cc(NC(=O)CSc2ccc(-c3cccnc3)nn2)cc(OC)c1 | -7.05% (inactive) | – |
| Cc1cccc(N=C2NN=C(c3c[nH]c4ccccc34)CS2)c1 | -28.3% (inactive) | – |
| CCOc1ccc(C(O)Cn2c(=N)n(CCN3CCCCC3)c3ccccc32)cc1 (stereo not drawn) | – | 18.3 µM (active) |
| NC(=O)C1(N2CCCC2)CCN(Cc2ccccc2)CC1 | -9.61% (inactive) | – |
| O=C(COC(=O)c1c2c(nc3ccccc13)/C(=C\c1cccs1)CCC2)Nc1ccccc1Cl | -41.2% (inactive) | – |
| CCNc1nc(NCC)nc(N/N=C/c2ccc(O)c(OC)c2)n1 | -5.07% [at 46.1 µM] (inactive) | – |
| CC(C)(C)C(=O)Cn1c(NCCO)nc2ccccc21 | 8.41% (inactive) | – |
| O=C(NCCN1CCOC1=O)C1CCC(=O)N(CCc2ccc(Cl)cc2)C1 (stereo not drawn) | – | inactive |
| CC1CCN(C(=O)COC(=O)CCC(=O)c2cccs2)CC1 | 22% (inactive) | – |
| O=C(c1ccccc1Oc1ccccc1)N1CCN(c2ccc(F)cc2)CC1 | -15.5% (inactive) | – |
| Cc1ccc(Nc2cc(C)nc3c(C)ccc([N+](=O)[O-])c23)cc1 | – | 11.2 µM (active) |
| CC(=O)NCCC(=O)Nc1nc(-c2ccc3c(c2)OCCO3)cs1 | -1.66% [at 46.1 µM] (inactive) | – |
| COc1c(O)ccc2c1-c1c3c(cc4c1C(C2)N(C)CC4)OCO3 (stereo not drawn) | 3.76% (inactive) | – |
| Cc1cc(OCC(=O)NCC(O)c2ccccc2)c2c(C)c(C)c(=O)oc2c1 (stereo not drawn) | -12.1% [at 46.1 µM] (inactive) | – |
| CCCCC(=O)Nc1ccccc1N1CCN(c2ccc(F)cc2)CC1 | – | 11.2 µM (active) |
| Cc1ccc(NC(=O)CCCNC(=O)c2ccc(Cl)cc2)cc1S(=O)(=O)N1CCCCC1 | -11% (inactive) | – |
| Cn1ncc2c(Nc3cccc4ccccc34)ncnc21 | 5.72% [at 46.1 µM] (inactive) | – |
| O=C(CCNS(=O)(=O)c1ccccc1)Nc1ccc(Cl)cc1C(=O)c1ccccc1 | – | 8.91 µM (active) |
| Cc1cc(C)c(S(=O)(=O)N2CCCC2CNC(=O)c2ccc3c(c2)OCO3)c(C)c1 (stereo not drawn) | 17.5% (inactive) | – |
| COc1ccc(CCC(=O)Nc2ccc(Cl)c(S(=O)(=O)N3CCOCC3)c2)cc1OC | – | 6.31 µM (active) |
| O=C1CC(C(=O)O)NC(=S)N1 (stereo not drawn) | 0.164% [at 46.1 µM] (inactive) | – |
| OC(COc1ccccc1)CN1CCN(c2cccc(Cl)c2)CC1 (stereo not drawn) | 13.8% (inactive) | – |
| O=C(NN=CC=Cc1ccccc1)C(O)C(O)C(=O)NN=CC=Cc1ccccc1 (stereo not drawn) | -3.95% (inactive) | – |
| Cn1c(Cc2cccs2)nnc1SCC(=O)Nc1ccccc1 | 6.62% (inactive) | – |
